Assay outcomes as filed in PubChem.
L3MBTL1 inh = blocks human L3MBTL1 | Q9Y468 | AlphaScreen L3MBTL1–H3K9me1 peptide binding | Potency, µM (top dose mostly 57.1 µM), actives largely listed as inhibitors | 230,000 compounds, 0.66% hits | AID 485360; further: nearly all actives have a fitted effect of over 60% in size
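Displacement of a biotinylated histone H3(1-15) peptide monomethylated at Lys9 (75 nM) from L3MBTL1 (50 nM) was measured by AlphaScreen after a 30 min room-temperature compound incubation; cefsulodin titration served as intraplate control.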
PI5P4Ka inh = blocks human PI5P4K alpha kinase activity; P48426; PI5P4Kalpha enzyme, ADP-Glo luminescence, 60 min; hits give low values; max response, %; 330,000 compounds, 1.2% hits; AID 652105; active means max response of -50% or lower; inconclusive means between -30% and -50%; inactive means -30% or higher; further: value at the top dose of about 77 µM
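Controls without substrate or without enzyme flank wells where PI5P4Kalpha converts substrate using 5 microM ATP (final). Incubation lasts 60 minutes at room temperature; ADP formed is read by ADP-Glo luminescence.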
BAZ2B block = inhibitors of human BAZ2B bromodomain. AlphaScreen BAZ2B-H3K14Ac peptide displacement. Potency, µM (top dose mostly 114 µM), usual class: inhibitors. 360,000 compounds, 4.4% hits; further: nearly all actives have a fitted effect of over 60% in size
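AlphaScreen luminescence quantifies BAZ2B engagement of H3K14Ac peptide; the protein and biotinylated peptide are both at 50 nM final, buffer PBS pH 7.4 with 0.01% Tween-20, all steps at room temperature.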
JMJD2E inh = inhibitors of human JMJD2E histone demethylase; JMJD2E catalytic domain, FDH-coupled NADH fluorescence (FDH is formaldehyde dehydrogenase); B2RXH2; Potency, µM (series often up to 57.1 µM), usual class: inhibitors; AID 2147; 230,000 compounds, 1.6% hits; active means well fitted inhibition curve with a large enough effect, not every such curve was filed as active; inconclusive means small, poorly fitted or top-dose-only effect, or another doubt; inactive means no such curve, though single readings can be large or run the other way; further: nearly all actives have a fitted effect of over 50% in size
Target sequence (B2RXH2 1-337 limits assumed): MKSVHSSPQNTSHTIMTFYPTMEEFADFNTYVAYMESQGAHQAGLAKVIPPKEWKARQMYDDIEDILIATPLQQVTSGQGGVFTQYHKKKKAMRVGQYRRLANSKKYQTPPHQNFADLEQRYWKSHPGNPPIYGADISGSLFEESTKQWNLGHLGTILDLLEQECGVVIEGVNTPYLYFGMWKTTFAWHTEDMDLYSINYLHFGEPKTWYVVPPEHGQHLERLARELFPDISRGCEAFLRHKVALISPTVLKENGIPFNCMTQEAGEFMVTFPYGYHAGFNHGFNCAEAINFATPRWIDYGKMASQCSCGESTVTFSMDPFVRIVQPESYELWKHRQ
JMJD2A Tudor inh = blocks the human JMJD2A Tudor domain | O75164 | AlphaScreen JMJD2A-Tudor / H3K4me3 peptide binding | Potency, µM (titrated, usually from 114 µM), hits mostly inhibitors | 390,000 compounds, 4.4% hits | AID 504339; further: nearly all actives have a fitted effect of over 50% in size
HP1b chromo inh = blocks HP1-beta chromodomain binding to methylated histone tails; Potency, µM (doses to about 114 µM), hits mostly inhibitors; AlphaScreen HP1-beta / biotin-H3K9me3 peptide binding; 390,000 compounds, 0.56% hits; P83916; further: nearly all actives have a fitted effect of over 70% in size
Target sequence (P83916 whole entry, looked up): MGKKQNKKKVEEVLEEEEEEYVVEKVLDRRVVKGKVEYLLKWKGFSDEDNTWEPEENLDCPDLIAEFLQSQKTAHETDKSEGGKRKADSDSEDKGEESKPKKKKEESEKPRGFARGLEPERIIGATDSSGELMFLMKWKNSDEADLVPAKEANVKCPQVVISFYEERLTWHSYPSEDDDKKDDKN
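HP1-beta protein (50 nM final) preincubated 30 min at room temperature with biotinylated H3(1-18)K9me3 peptide (50 nM) in PBS pH 7.4, 0.01% Tween-20, then compound added for 30 min. AlphaScreen streptavidin donor/nickel chelate acceptor beads (10 ug/mL final), 30 min dark, luminescence read.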
A number is an active result; . = inactive; ? = inconclusive; / = no result shown; [ ] = remark or other dose. In the library only some 5.7% were active in any assay of this set; here they are far more common. Unless noted, the call rests on the fitted dose curve; in most records, active means well fitted inhibition curve with a large enough effect; inconclusive means small, poorly fitted or top-dose-only effect; inactive means no such curve, though single readings can be large or run the other way.

SMILES | L3MBTL1 inh | PI5P4Ka inh | BAZ2B block | JMJD2E inh | JMJD2A Tudor inh | HP1b chromo inh
Cc1ccc(CNC(=O)c2c[nH]c3ccc(S(=O)(=O)Nc4ccc(C(C)C)cc4)cc3c2=O)cc1 | / | / | . | / | . | .
Cc1ccc(NC(=O)CN2C(=O)N/C(=C/c3ccc(C)o3)C2=O)cc1 | . | . | . | ? | . | .
O=C(Cc1cccs1)Nc1cccc(C(=O)Nc2ccc(C(=O)O)cc2)c1 | . | . | . | . | .[11.4 µM] | .
CC(=O)N1CCN(c2ccc(NCc3ccc(C)cc3)cc2)CC1 | . | / | 45µM | ? | ? | .
COc1ccc(/C=C2\Sc3ccc(C(=O)N4CCOCC4)cc3N(C)C2=O)cc1 | / | . | . | / | 56µM | .
COc1cc(C(=O)COC(=O)c2ccc3c(c2)OCCO3)cc(OC)c1OC | / | . | / | / | / | /
Brc1ccc(OCCCN2CCOCC2)cc1 | / | . | ? | . | 4.5µM | ?
O=C(CCCN1C(=O)/C(=C\c2ccccc2)SC1=S)N1CCOCC1 | . | . | / | / | ? | ?
CCOc1ccc2[nH]c(=O)c(CN(Cc3nnnn3Cc3ccco3)C3CCCCC3)cc2c1 | / | . | 44.7µM | ? | . | .
CCOC(=O)Cc1c(C)nc2cc(C)nn2c1C | . | . | . | . | . | .
CCc1ccc(CNc2ccc(N3CCN(C(C)=O)CC3)cc2)cc1 | / | . | 40µM | ? | ? | .
CCOc1ccccc1NC(=O)CSc1cn(CC(=O)N2CCCCCC2)c2ccccc12 | / | / | . | / | . | .
CCCCC1Cc2[nH][nH]c(=O)c2C(c2ccc(Cl)cc2)O1 (configuration not stated) | / | . | / | / | / | /
CCCCCCCCCCCCCCCC[N+](C)(C)CC | . | -63 | . | / | . | .
COc1ccc(-c2csc(Nc3ncccc3C)n2)cc1OC | / | . | ? | . | ? | .
COc1ccc(/C=C\C(=O)NCC(=O)N/N=C/c2ccc(O)cc2O)cc1 | ? | . | . | 7.08µM | . | .
O=[N+]([O-])c1ccc(N2CCN(CCOCCO)CC2)c([N+](=O)[O-])c1 | . | . | 31.6µM | 10µM | 7.94µM | ?
Cn1cc(C(=O)N2CCN(c3cccc(Cl)c3)CC2)c(=O)c2cc(S(=O)(=O)N3CCCC3)ccc21 | / | / | / | / | . | .
CC(=O)Nc1ccc(-c2nnc(SCC(=O)Nc3ccc4c(c3)oc3ccccc34)n2C)cc1 | . | . | . | . | 100µM | .
O=C(O)c1ccc2c(c1)S(=O)(=O)c1cc(N3CCN(c4cnccn4)CC3)ccc1C2=O | / | -67 | / | / | / | /
COC(=O)C(C(=O)OC)[C@@H](NC(=O)OCc1ccccc1)c1ccccc1 | / | / | / | . | / | /
Cc1cc(C)nc(NNC2=CC(=[N+]3CCCCC3)CC(C)(C)C2)n1 | / | . | . | . | . | ?
CCCC(c1nnnn1Cc1cccs1)N1CCN(C2CCCC2)CC1 (configuration not stated) | / | . | ? | . | 56µM | ?
N#CCCN(NC1=NS(=O)(=O)c2ccccc21)C(=O)c1ccccc1Br | / | . | . | / | 35µM | .
Cc1nc(NCc2ccco2)c2c(C)c(C)sc2n1 | / | / | 28µM | ? | 3.2µM | ?
SMILES | L3MBTL1 inh | PI5P4Ka inh | BAZ2B block | JMJD2E inh | JMJD2A Tudor inh | HP1b chromo inh
C[C@]12CCC3C(CC=C4C[C@@H](O)CC[C@@]43C)C1CCC2[C@]1(C)CCC(=O)O1 (some centres not stated) | . | . | 56.2µM | . | ? | ?
CN(C)c1ccc(C(=O)/C=C/c2ccc(Br)cc2)cc1 | . | . | . | . | . | .
Cc1ccc(C(C)C)c(OCC(=O)Nc2ccc3c(c2)nc(CN2CCCC2)n3C)c1 | / | . | 11.2µM | . | ? | .
O=C(O)c1cccc(-n2cccc2/C=C2\NC(=O)N(Cc3ccc(F)cc3)C2=O)c1 | ? | ? | 50µM | . | 56µM | 79µM
CC(NC(=O)CSc1nc(-c2ccccc2F)nc2cc(=O)[nH]n12)c1nc2ccccc2n1C (configuration not stated) | / | / | . | / | . | .
O=C(NCc1ccco1)c1cccc(Nc2nc3ccc(Br)cc3[nH]2)c1 | . | . | . | . | ? | .
COc1ccccc1N1CCN(CCCNC(=O)c2cnn(-c3ccccc3)c2C2CCN(C(=O)OC(C)(C)C)CC2)CC1 | / | / | . | / | . | .
